The results in this text go back to the supplement of paper PMC10498489.

The whole screen tested about 2,300 compounds, of which about 330 (14%) showed activity.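 The calls were made as follows: active = median modified Z-score above 1.96; inactive = 1.96 or below.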 Not all results are given here.

For this experiment, the system named is HepG2 Srxn1-GFP reporter cells (+30 nM CDDO-Me). The experiment can be described thus: Srxn1-GFP intensity median modified Z-score relative to plate median; higher = stronger NRF2 / oxidative stress reporter activation, active = hit call of the paper. Particulars: 10 µM; exposure time: 24h. A digest of the protocol:
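Values give the median, over replicates, of the modified Z-score of GFP intensity on each plate. HepG2 Srxn1-GFP BAC reporter cells were co-treated for 24 h with an NRF2 activator at 30 nM and compound at 10 μM (≤0.1% DMSO) in three replicate plates, then analysed per cell for cytoplasmic GFP on confocal images with at least 100 cells. Scaling used 1.4826 × median absolute deviation.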
For `CCC(C)[C@H]1O[C@]2(C=C[C@@H]1C)C[C@@H]1C[C@@H](C/C=C(\C)[C@@H](OC3C[C@H](OC)C(O[C@H]4C[C@H](OC)[C@@H](O)[C@H](C)O4)[C@H](C)O3)[C@@H](C)/C=C/C=C3\CO[C@@H]4[C@H](O)C(C)=CC(C(=O)O1)[C@]34O)O2` (stereo partly specified) [euspeclibcmpd1285], the “Srxn1-GFP intensity median modified Z-score” value was 16.3 (active).

Turning to `CC(C)(O)C(Cl)(Cl)Cl` [euspeclibcmpd1104], the “Srxn1-GFP intensity median modified Z-score” value is -0.138 (inactive).

With `C=C[C@H]1C[N@]2CC[C@H]1C[C@@H]2[C@@H](OC(=O)OCC)c1ccnc2ccc(OC)cc12` [euspeclibcmpd1022], the “Srxn1-GFP intensity median modified Z-score” value is -0.0707 (inactive).

`CC=C(C)C(=O)O[C@H]1CC[C@@]2(C)[C@@H]3CC[C@H]4[C@]5(O)C[C@H](O)[C@@]6(O)[C@@H](CN7C[C@@H](C)CC[C@H]7[C@@]6(C)O)[C@]5(O)C[C@@]42O[C@]13O` [euspeclibcmpd1469]: the “Srxn1-GFP intensity median modified Z-score” value is 0.0522 (inactive).

Turning to `Nc1[nH]c(=O)n2c1C2` [euspeclibcmpd933], the “Srxn1-GFP intensity median modified Z-score” value was 0.164 (inactive).

With `CS(=N)(=O)CCC(N)C(=O)O` (stereo unspecified) [euspeclibcmpd1752], the “Srxn1-GFP intensity median modified Z-score” value was -0.455 (inactive).

Take `C[C@@]12C(c3coc(O)c3)CC[C@]1(O)C1CC[C@@H]3C[C@@H](O)CC[C@]3(C)C1C[C@H]2O` (stereo partly specified) [euspeclibcmpd2259]: the “Srxn1-GFP intensity median modified Z-score” value was -0.638 (inactive).

For the molecule `CO[C@H]1[C@H](O)[C@@H](O[C@H]2CC[C@]3(C=O)C4CC[C@]5(C)C(c6coc(O)c6)CC[C@]5(O)C4CC[C@@H]3C2)O[C@@H](C)[C@@H]1O` (stereo partly specified) [euspeclibcmpd2165], the “Srxn1-GFP intensity median modified Z-score” value is 3.39 (active).

For the molecule `CC1OC(OC2C=C3CCC4C(CCC5(C)C(c6ccc(=O)oc6)CCC45O)C3(C)CC2)C(O)C(O)C1O` (stereo unspecified) [euspeclibcmpd1931], the “Srxn1-GFP intensity median modified Z-score” value is 2.81 (active).

For the molecule `C[C@H]1O[C@@H](O[C@H]2[C@@H](O)C[C@H](O[C@H]3[C@@H](O)C[C@H](O[C@H]4CC[C@]5(C)C6CC[C@]7(C)C(c8coc(O)c8)CC[C@]7(O)C6CC[C@@H]5C4)O[C@@H]3C)O[C@@H]2C)C[C@H](O)[C@@H]1O` (stereo partly specified) [euspeclibcmpd95], the “Srxn1-GFP intensity median modified Z-score” value was -1.81 (inactive).

As for `C[C@@H]1O[C@@H](O[C@H]2C[C@@H](O)[C@]3(CO)C4C(CC[C@]3(O)C2)[C@@]2(O)CCC(c3coc(O)c3)[C@@]2(C)C[C@H]4O)[C@H](O)[C@H](O)[C@H]1O` (stereo partly specified) [euspeclibcmpd1207], the “Srxn1-GFP intensity median modified Z-score” value was -1.16 (inactive).

For the molecule `CC1OC(OC2C(O)CC(OC3C(O)CC(OC4CCC5(C)C(CCC6C5CCC5(C)C(c7coc(O)c7)C(O)CC65O)C4)OC3C)OC2C)CC(O)C1O` (stereo unspecified) [euspeclibcmpd1936], the “Srxn1-GFP intensity median modified Z-score” value was 2.78 (active).

Take `C[C@H]1O[C@@H](O[C@H]2[C@@H](O)C[C@H](O[C@H]3[C@@H](O)C[C@H](O[C@H]4CC[C@]5(C)C6C[C@@H](O)[C@]7(C)C(c8coc(O)c8)CC[C@]7(O)C6CC[C@@H]5C4)O[C@@H]3C)O[C@@H]2C)C[C@H](O)[C@@H]1O` (stereo partly specified) [euspeclibcmpd96]: the “Srxn1-GFP intensity median modified Z-score” value is -1.88 (inactive).

For the molecule `C[C@@H]1O[C@@H](O[C@H]2CC[C@]3(C=O)C4CC[C@]5(C)C(c6coc(O)c6)CC[C@]5(O)C4CC[C@]3(O)C2)[C@H](O)[C@H](O)[C@H]1O` (stereo partly specified) [euspeclibcmpd1374], the “Srxn1-GFP intensity median modified Z-score” value was 7.48 (active).

As for `CNNC` [euspeclibcmpd2278], the “Srxn1-GFP intensity median modified Z-score” value is -0.486 (inactive).

On to `O=C(O)CCC1NCC2CC1CN1CCCCC21` (stereo unspecified) [euspeclibcmpd2022], for which the “Srxn1-GFP intensity median modified Z-score” value is -0.148 (inactive).

In the case of `O=C1CCCC2C3C[C@H](CN12)[C@@H]1CCCCN1C3` (stereo partly specified) [euspeclibcmpd1695], the “Srxn1-GFP intensity median modified Z-score” value was -0.101 (inactive).

In the case of `CCC(=O)O[C@H]1CCC2C3CC=C4CC(=O)CC[C@]4(C)C3CC[C@@]21C` (stereo partly specified) [euspeclibcmpd7], the “Srxn1-GFP intensity median modified Z-score” value is 0.269 (inactive).

For the molecule `C[N+]1(C)C2CCC1CC(OC(=O)C(CO)c1ccccc1)C2` (stereo unspecified) [euspeclibcmpd790], the “Srxn1-GFP intensity median modified Z-score” value is -0.464 (inactive).

`CN1CCCCC1c1ccc(-c2cccnc2)nc1` (stereo unspecified) [euspeclibcmpd1697]: the “Srxn1-GFP intensity median modified Z-score” value is -0.301 (inactive).

In the case of `C[N+]12CCC(CC1)C(OC(=O)C(O)(c1ccccc1)c1ccccc1)C2` (stereo unspecified) [euspeclibcmpd67], the “Srxn1-GFP intensity median modified Z-score” value was 0.0285 (inactive).

As to `O=P1(N(CCCl)CCCl)NCCCO1` (stereo unspecified) [euspeclibcmpd2335], the “Srxn1-GFP intensity median modified Z-score” value was -0.33 (inactive).

Consider `N=c1nc[nH][nH]1` [euspeclibcmpd1771], for which the “Srxn1-GFP intensity median modified Z-score” value was -0.334 (inactive).

On to `COc1ccc(C(=O)N2CCCC2=O)cc1` [euspeclibcmpd835], for which the “Srxn1-GFP intensity median modified Z-score” value was 1.03 (inactive).

In the case of `NC(Cc1ccc(N(CCCl)CCCl)cc1)C(=O)O` (stereo unspecified) [euspeclibcmpd181], the “Srxn1-GFP intensity median modified Z-score” value was 0.947 (inactive).

Regarding `COc1cc2c(cc1OC)-c1c(oc3c4c(ccc3c1=O)OC(C(C)C)C4)CO2` (stereo unspecified) [euspeclibcmpd1802], the “Srxn1-GFP intensity median modified Z-score” value was -0.169 (inactive).

For the molecule `COc1cc2c(cc1OC)C1C(=O)c3ccc4c(c3O[C@@H]1CO2)CC(C(C)C)O4` (stereo partly specified) [euspeclibcmpd1349], the “Srxn1-GFP intensity median modified Z-score” value was 54.1 (active).

For the molecule `C=C(C)C1Cc2c(ccc3c(=O)c4c(oc23)COc2cc(OC)c(OC)cc2-4)O1` (stereo unspecified) [euspeclibcmpd1633], the “Srxn1-GFP intensity median modified Z-score” value was 0.389 (inactive).

As to `C=C(C)[C@H]1Cc2c(ccc3c2O[C@@H]2COc4cc(OC)c(OC)cc4C2C3=O)O1` (stereo partly specified) [euspeclibcmpd1688], the “Srxn1-GFP intensity median modified Z-score” value was 63.1 (active).

As to `COc1cc2c(cc1OC)C1C(=O)c3ccc4oc(C(C)C)cc4c3O[C@@H]1CO2` (stereo partly specified) [euspeclibcmpd1384], the “Srxn1-GFP intensity median modified Z-score” value is 0.895 (inactive).

With `CCC1(c2ccc(N)cc2)CCC(=O)NC1=O` (stereo unspecified) [euspeclibcmpd20], the “Srxn1-GFP intensity median modified Z-score” value is -0.169 (inactive).

For `C[C@]12CCC(=O)C=C1CCc1ccc(O)cc12` [euspeclibcmpd2145], the “Srxn1-GFP intensity median modified Z-score” value was -0.0198 (inactive).

In the case of `NC(=O)c1cc([N+](=O)[O-])cc([N+](=O)[O-])c1` [euspeclibcmpd211], the “Srxn1-GFP intensity median modified Z-score” value is 1.85 (inactive).

Turning to `CC(=O)O[C@H]1CC[C@@]2(C)C(=CCC3C2CC[C@]2(C)C(=O)CCC32)C1` (stereo partly specified) [euspeclibcmpd1015], the “Srxn1-GFP intensity median modified Z-score” value was -0.448 (inactive).

In the case of `CC1[C@H](C)OC(=O)CC(O)CC(O)CC(O)CCC(O)C(O)C[C@]2(O)CC(O)C(C(=O)O)C(CC(OC3O[C@H](C)[C@@H](O)[C@H](N)[C@@H]3O)/C=C/C=C/C=C/C=C/CC/C=C/C=C/[C@H](C)[C@H]1O)O2` (stereo partly specified) [euspeclibcmpd218], the “Srxn1-GFP intensity median modified Z-score” value is 0.964 (inactive).

As to `c1ccc2c(c1)OCC(C1=NCCN1)O2` (stereo unspecified) [euspeclibcmpd1238], the “Srxn1-GFP intensity median modified Z-score” value was 0.16 (inactive).

Regarding `COc1cccc([C@]2(O)CCCC[C@H]2CN(C)C)c1` [euspeclibcmpd765], the “Srxn1-GFP intensity median modified Z-score” value is -0.221 (inactive).

With `NC(=O)C[S+]([O-])C(c1ccccc1)c1ccccc1` (stereo unspecified) [euspeclibcmpd2299], the “Srxn1-GFP intensity median modified Z-score” value was 0.327 (inactive).

`O=C1C=C2C=CC3C[C@@]2(O1)[C@H]1CCCCN31` [euspeclibcmpd1211]: the “Srxn1-GFP intensity median modified Z-score” value was 9.38 (active).

For `CC1NCCc2cc(O)c(O)cc21` (stereo unspecified) [euspeclibcmpd2171], the “Srxn1-GFP intensity median modified Z-score” value was -0.549 (inactive).

In the case of `CC[C@H]1C2CC3[C@@H]4N(C)c5ccccc5[C@]45C[C@@H](C2C5O)N3[C@@H]1O` (stereo partly specified) [euspeclibcmpd1044], the “Srxn1-GFP intensity median modified Z-score” value was -0.296 (inactive).

On to `Cc1[nH]c2ccccc2c1CN(C)C` [euspeclibcmpd2173], for which the “Srxn1-GFP intensity median modified Z-score” value is -0.24 (inactive).

For the molecule `CN1C2C[C@H](OC(=O)C(CO)c3ccccc3)C[C@H]1[C@H]1OC21` (stereo partly specified) [euspeclibcmpd266], the “Srxn1-GFP intensity median modified Z-score” value is -0.44 (inactive).

On to `Cc1cccc(C)c1N=C1NCCCS1` [euspeclibcmpd416], for which the “Srxn1-GFP intensity median modified Z-score” value was -0.674 (inactive).

As for `CC(C)=CC1C(C(=O)OCc2cccc(Oc3ccccc3)c2)C1(C)C` (stereo unspecified) [euspeclibcmpd1161], the “Srxn1-GFP intensity median modified Z-score” value was -0.28 (inactive).

With `CCOC(=O)C1C(C=C(C)C)C1(C)C` (stereo unspecified) [euspeclibcmpd1522], the “Srxn1-GFP intensity median modified Z-score” value is 0.0825 (inactive).

For `C=C/C=C\CC1=C(C)C(OC(=O)C2[C@@H](C=C(C)C)C2(C)C)CC1=O` (stereo partly specified) [euspeclibcmpd1257], the “Srxn1-GFP intensity median modified Z-score” value is 2.3 (active).

Consider `O=C(O)CCCc1ccc(N(CCCl)CCCl)cc1` [euspeclibcmpd51], for which the “Srxn1-GFP intensity median modified Z-score” value was -0.412 (inactive).

Consider `C=C[C@H]1C[N@@]2CC[C@H]1C[C@H]2[C@H](O)c1ccnc2ccccc12` [euspeclibcmpd2388], for which the “Srxn1-GFP intensity median modified Z-score” value is -0.0385 (inactive).

`O=[N+]([O-])O[C@H]1CO[C@H]2[C@@H]1OC[C@H]2O[N+](=O)[O-]` [euspeclibcmpd166]: the “Srxn1-GFP intensity median modified Z-score” value is -0.506 (inactive).

Take `O=[N+]([O-])O[C@@H]1CO[C@H]2[C@@H]1OC[C@@H]2O` [euspeclibcmpd605]: the “Srxn1-GFP intensity median modified Z-score” value was 3.27 (active).

With `Cc1cc(OC(=O)N2CCCCC2)c(C(C)C)cc1[N+](C)(C)C` [euspeclibcmpd1842], the “Srxn1-GFP intensity median modified Z-score” value is 0.636 (inactive).

Turning to `COc1ccc(O)c(C(C)(C)C)c1` [euspeclibcmpd2212], the “Srxn1-GFP intensity median modified Z-score” value was 0.639 (inactive).

Take `O=C1c2ccccc2-c2cccc3cccc1c23` [euspeclibcmpd1379]: the “Srxn1-GFP intensity median modified Z-score” value was 0.148 (inactive).

Regarding `C=C(C)c1cc2cc(C(C)=O)c(O)cc2o1` [euspeclibcmpd1716], the “Srxn1-GFP intensity median modified Z-score” value is 10.1 (active).

For `O=C(O)CCCO` [euspeclibcmpd2162], the “Srxn1-GFP intensity median modified Z-score” value was -0.552 (inactive).
